Screens: PubChem BioAssay, several laboratories
Mcl1-Noxa inh: Mcl-1/Noxa binding inhibitors, primary screen, biochemical, TR-FRET, 1536-well. Induced myeloid leukemia cell differentiation protein Mcl-1 (Homo sapiens), Q07820. TR-FRET Mcl-1/Noxa peptide binding, 2 h. inhibition, % at 21.7 µM. 220,000 compounds, 1.5% hits. AID 1022, 2008;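 active = compounds that cut the protein-peptide binding signal by more than 50% relative to plate controls in a single-dose test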;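 note: His-tagged Mcl-1 with rhodamine Noxa BH3 peptide and terbium anti-His antibody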
Target sequence (Q07820 whole entry, looked up): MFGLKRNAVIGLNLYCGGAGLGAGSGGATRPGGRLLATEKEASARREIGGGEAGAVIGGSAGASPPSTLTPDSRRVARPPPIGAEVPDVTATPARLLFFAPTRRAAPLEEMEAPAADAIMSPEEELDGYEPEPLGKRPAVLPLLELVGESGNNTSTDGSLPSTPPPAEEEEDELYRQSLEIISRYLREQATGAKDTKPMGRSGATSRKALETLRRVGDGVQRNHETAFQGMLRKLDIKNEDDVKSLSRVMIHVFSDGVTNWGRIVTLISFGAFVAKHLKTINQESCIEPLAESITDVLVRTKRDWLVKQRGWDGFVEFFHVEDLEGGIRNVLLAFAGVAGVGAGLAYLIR
Mcl1 Bid PPI: Mcl-1/Bid binding inhibitors, primary screen, biochemical, TR-FRET, 1536-well; Induced myeloid leukemia cell differentiation protein Mcl-1 (Homo sapiens), Q07820; inhibition, % at 21.7 µM; AID 1021, 2008; TR-FRET Mcl-1/Bid-Dy647 peptide binding; 220,000 compounds, 0.97% hits;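 active = compounds that cut the binding signal by more than half at the single screening dose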;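 note: His-tagged Mcl-1 with europium anti-His antibody binding Bid BH3 peptide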
Bim-Mcl-1: inhibitors of Bim peptide binding to Mcl-1, primary screen, biochemical, bead-based flow cytometry, multiplex. Induced myeloid leukemia cell differentiation protein Mcl-1 (Homo sapiens), Q07820. Bim peptide-Mcl-1 binding. inhibition, % at 10 µM. 190,000 compounds, 0.1% hits. AID 1009, 2008; in the data active = inhibition above about 40%
MCL1 BIM primary: inhibitors of MCL1 binding to BIM-BH3, primary screen, biochemical, fluorescence polarization. Induced myeloid leukemia cell differentiation protein Mcl-1 (Homo sapiens), Q07820. GST-MCL1 / FITC-Bim-BH3 fluorescence polarization. inhibition, % at 10.9 µM. 320,000 compounds, 0.68% hits;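 active = inhibition above the mean inhibition of all tested compounds plus 3 SD, set per campaign, cut at about 40% in these data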;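 note: higher means more loss of mP so more displacement of Bim peptide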
14-3-3 Bad inh: inhibitors of 14-3-3 zeta/Bad binding, primary screen, biochemical, TR-FRET, bovine 14-3-3 zeta. TR-FRET 14-3-3zeta/Dy647-pBad peptide displacement, 1 h. 220,000 compounds, 0.71% hits. 14-3-3 protein zeta/delta (Bos taurus), P63103. inhibition, % at 21.7 µM;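 active = inhibition above about 70%, limit read from the data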
Target sequence (P63103 whole entry, looked up): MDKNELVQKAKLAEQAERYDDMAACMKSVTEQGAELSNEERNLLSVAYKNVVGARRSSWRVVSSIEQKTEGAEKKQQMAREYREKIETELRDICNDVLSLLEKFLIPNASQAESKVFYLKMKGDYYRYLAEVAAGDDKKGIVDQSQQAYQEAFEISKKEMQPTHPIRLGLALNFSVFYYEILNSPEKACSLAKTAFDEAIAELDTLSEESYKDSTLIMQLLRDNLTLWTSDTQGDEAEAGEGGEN
Numbers stand for hits; [ ] = dose if it differs, or a comment. In the library only some 2.5% were active in any assay of this set; here they are far more common.

Screening COc1ccc(OC)c(S(=O)(=O)N2CCc3ccccc3C2)c1 returned MCL1 BIM primary inactive.
`COc1ccccc1C1CC(c2ccccc2)Nc2ncnn21` (stereo not given) gave Mcl1-Noxa inh inactive, Mcl1 Bid PPI 97.3, Bim-Mcl-1 inactive, MCL1 BIM primary inactive and 14-3-3 Bad inh inactive.
For C=C(C)CNC(=S)N=Nc1c(O)[nH]c2ccc([N+](=O)[O-])cc12 the results were Mcl1-Noxa inh 65, Mcl1 Bid PPI inactive, Bim-Mcl-1 inactive, MCL1 BIM primary inactive and 14-3-3 Bad inh inactive.
Screening Cc1ccc2nc(C)/c(=N\O)c(C)nc2c1 returned Mcl1-Noxa inh inactive, Mcl1 Bid PPI inactive, Bim-Mcl-1 inactive, MCL1 BIM primary inactive and 14-3-3 Bad inh inactive.
For CN(C(=O)c1ccc2c(=O)n3c(nc2c1)CCCCC3)c1ccccc1Cl the results were Mcl1-Noxa inh inactive, Mcl1 Bid PPI inactive, MCL1 BIM primary inactive and 14-3-3 Bad inh inactive.
`Cc1ccccc1Nc1nc(-c2sc(NC(=O)c3ccc([N+](=O)[O-])cc3)nc2C)cs1` gave Mcl1-Noxa inh inactive, Mcl1 Bid PPI inactive, Bim-Mcl-1 inactive, MCL1 BIM primary inactive and 14-3-3 Bad inh inactive.
CCCCn1c(SCC(=O)c2ccc(O)c(O)c2)nc2ccsc2c1=O was read as Mcl1-Noxa inh 55, Mcl1 Bid PPI inactive, Bim-Mcl-1 inactive, MCL1 BIM primary inactive and 14-3-3 Bad inh inactive.
CCOc1ccc(NC(=O)C2C(c3ccccc3)C2(Cl)Cl)cc1 (stereo not given) was read as MCL1 BIM primary inactive.
`CCN(CC)c1ccc(NC(=O)CCCCCN2C(=O)c3ccccc3C2=O)cc1` gave Mcl1-Noxa inh 63, Mcl1 Bid PPI inactive, Bim-Mcl-1 inactive, MCL1 BIM primary inactive and 14-3-3 Bad inh inactive.
For CC(=O)Nc1nonc1-c1nc2ccccc2n1N(C(C)=O)C(C)=O the results were Mcl1-Noxa inh 51.8, Mcl1 Bid PPI inactive, Bim-Mcl-1 inactive, MCL1 BIM primary inactive and 14-3-3 Bad inh inactive.
Cn1c2c(c(=O)n(C)c1=O)C(NC(=O)C(C)(C)C)(C(F)(F)F)C(=O)N2 (stereo not given) was read as Mcl1-Noxa inh inactive, Mcl1 Bid PPI inactive, Bim-Mcl-1 inactive, MCL1 BIM primary inactive and 14-3-3 Bad inh inactive.
Screening CCC(=O)Nc1cc(C)c(NC(=O)CCc2ccccc2)cn1 returned Mcl1-Noxa inh inactive, Mcl1 Bid PPI inactive, Bim-Mcl-1 inactive, MCL1 BIM primary 44 and 14-3-3 Bad inh inactive.
`CCOC(=O)C1CCCCN1Cc1cc(Cl)ccc1O` (stereo not given) gave Mcl1-Noxa inh inactive, Mcl1 Bid PPI inactive, Bim-Mcl-1 inactive and MCL1 BIM primary inactive.
For COc1cc(C(N)=O)cc(Cl)c1OC the results were Mcl1-Noxa inh inactive, Mcl1 Bid PPI inactive, Bim-Mcl-1 inactive, MCL1 BIM primary inactive and 14-3-3 Bad inh inactive.
`CC(=O)Nc1nc(-c2ccc(Cl)cc2)nc(C)c1C(C)=O` gave Mcl1-Noxa inh inactive, Mcl1 Bid PPI inactive, Bim-Mcl-1 inactive, MCL1 BIM primary inactive and 14-3-3 Bad inh 86.
For COCCN(C(=O)CCl)C(C(=O)NC1CCCCC1)c1ccccc1C (stereo not given) the results were Mcl1-Noxa inh inactive, Mcl1 Bid PPI inactive, Bim-Mcl-1 inactive, MCL1 BIM primary inactive and 14-3-3 Bad inh inactive.
For COC(=O)c1ccc(/C=C/c2c(-c3ccc(OC)cc3)oc3ccc(N4CCOCC4)cc23)cc1 the results were MCL1 BIM primary inactive.
Oc1cccc(C(O)CNCc2ccc(-c3ccccc3)cc2)c1 (stereo not given) was read as Mcl1-Noxa inh inactive, Mcl1 Bid PPI inactive, Bim-Mcl-1 inactive, MCL1 BIM primary inactive and 14-3-3 Bad inh 77.4.
Screening COC(=O)c1c(-c2cccnc2)csc1NC(=O)c1cc(C)on1 returned Mcl1-Noxa inh 57.5, Mcl1 Bid PPI inactive, Bim-Mcl-1 inactive, MCL1 BIM primary inactive and 14-3-3 Bad inh inactive.
Cc1cc(C)c2nc(NC(=O)C3CC(=O)N(Cc4ccco4)C3)sc2c1 (stereo not given) was read as Mcl1-Noxa inh inactive, Mcl1 Bid PPI inactive, Bim-Mcl-1 inactive, MCL1 BIM primary inactive and 14-3-3 Bad inh inactive.
Screening COC(=O)CC1Sc2ccccc2NC1=O (stereo not given) returned Mcl1-Noxa inh inactive, Mcl1 Bid PPI inactive, Bim-Mcl-1 inactive, MCL1 BIM primary inactive and 14-3-3 Bad inh inactive.
N/C(=N\N=C\c1cccs1)SC1CC(=O)N(c2cccc([N+](=O)[O-])c2)C1=O (stereo not given) was read as Mcl1-Noxa inh inactive, Mcl1 Bid PPI inactive, Bim-Mcl-1 inactive, MCL1 BIM primary inactive and 14-3-3 Bad inh 82.4.
CC(C)NC(=S)N=Nc1c(O)[nH]c2ccc([N+](=O)[O-])cc12 was read as Mcl1-Noxa inh inactive, Mcl1 Bid PPI inactive, Bim-Mcl-1 inactive, MCL1 BIM primary inactive and 14-3-3 Bad inh inactive.
For O=C(Cn1cnc2sc(-c3ccccc3)cc2c1=O)NCc1ccccc1 the results were Mcl1-Noxa inh inactive, Mcl1 Bid PPI inactive, Bim-Mcl-1 inactive, MCL1 BIM primary inactive and 14-3-3 Bad inh inactive.
For CCOC(=O)C1CCCCN1Cc1cccc(F)c1 (stereo not given) the results were Mcl1-Noxa inh inactive, Mcl1 Bid PPI inactive, Bim-Mcl-1 inactive, MCL1 BIM primary inactive and 14-3-3 Bad inh 71.
Screening COCCCn1c(=O)/c(=C\c2ccccc2OC(C)C)s/c1=C(/C#N)C(=O)Nc1ccc(C(=O)O)cc1 returned Mcl1-Noxa inh 63, Mcl1 Bid PPI inactive, MCL1 BIM primary inactive and 14-3-3 Bad inh inactive.
`Cc1ccccc1NC(=O)Cn1c(O)c(N=NC(=O)c2ccccc2O)c2ccccc21` gave Mcl1-Noxa inh inactive, Mcl1 Bid PPI 66, Bim-Mcl-1 inactive, MCL1 BIM primary inactive and 14-3-3 Bad inh 92[fluorescence artefact?].
O=C(Nc1ccccn1)c1ccc([N+](=O)[O-])cc1Cl was read as Mcl1-Noxa inh inactive, Mcl1 Bid PPI 94, Bim-Mcl-1 inactive, MCL1 BIM primary inactive and 14-3-3 Bad inh inactive.
Screening CN(CCO)c1nc(N)c2c(N)nc3c(c2c1C#N)CC(=O)N3C1CCCC1 returned Mcl1-Noxa inh inactive, Mcl1 Bid PPI inactive, Bim-Mcl-1 inactive, MCL1 BIM primary inactive and 14-3-3 Bad inh inactive.
`Cc1oc2c(C)c(O)ccc2c(=O)c1-c1ccc2ccccc2n1` gave Mcl1-Noxa inh inactive, Mcl1 Bid PPI inactive, Bim-Mcl-1 inactive, MCL1 BIM primary inactive and 14-3-3 Bad inh inactive.
CCN(CC)c1ccc2cc(C(C)=O)c(=O)oc2c1 was read as Mcl1-Noxa inh inactive, Mcl1 Bid PPI inactive, Bim-Mcl-1 inactive, MCL1 BIM primary inactive and 14-3-3 Bad inh inactive.
Screening O=C(CO/N=C/c1ccccc1OC(F)F)N1CCc2ccccc21 returned Mcl1-Noxa inh inactive, Mcl1 Bid PPI inactive, Bim-Mcl-1 inactive, MCL1 BIM primary inactive and 14-3-3 Bad inh 84[fluorescence artefact?].
`O=C1CCCC2=C1C(c1ccc(O)c(O)c1)Nc1ccc3ccccc3c12` (stereo not given) gave MCL1 BIM primary inactive.
Screening Cc1ccc(CNc2ncc(-c3ccc4c(c3)OCO4)n2C)cc1 returned Mcl1-Noxa inh inactive, Mcl1 Bid PPI inactive, Bim-Mcl-1 inactive, MCL1 BIM primary inactive and 14-3-3 Bad inh inactive.
